From article PMC7862700, “An all-to-all approach to the identification of sequence-specific readers for epigenetic DNA modifications on cytosine”

Tests used:
Experiment in all cases: DAPPL (digital affinity profiling via proximity ligation, sequencing); 10 mM Tris-HCl pH 7.5, 50 mM NaCl, 1 mM DTT, 4% glycerol, room temperature, 30 min; GST-TFs on glutathione beads, 16-mer random dsDNA library, 0.1% formaldehyde crosslink after washing; high values mean tight binding
[1] = target: T1, FLI1 (Homo sapiens, UniProt Q01543 1-452); settings: protein: recombinant; tags: N-terminal GST; dsDNA, one strand shown
T1 sequence: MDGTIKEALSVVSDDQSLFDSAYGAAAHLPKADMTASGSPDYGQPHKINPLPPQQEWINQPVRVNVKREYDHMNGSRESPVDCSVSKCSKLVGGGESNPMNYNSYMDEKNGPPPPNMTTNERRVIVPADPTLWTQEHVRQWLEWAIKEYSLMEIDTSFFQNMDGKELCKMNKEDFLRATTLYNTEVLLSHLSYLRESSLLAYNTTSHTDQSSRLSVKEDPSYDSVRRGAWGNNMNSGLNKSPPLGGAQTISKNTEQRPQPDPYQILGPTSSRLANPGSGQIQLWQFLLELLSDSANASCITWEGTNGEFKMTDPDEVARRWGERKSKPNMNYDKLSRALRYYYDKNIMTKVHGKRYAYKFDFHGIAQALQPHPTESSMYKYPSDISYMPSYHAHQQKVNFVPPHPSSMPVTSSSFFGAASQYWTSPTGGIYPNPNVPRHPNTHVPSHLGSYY
Summary of the method: (§1)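 Binding signal is defined as a hexamer's read frequency for one factor over its frequency for the tag-only sample. To obtain reads, GST-fused human transcription factors were expressed in yeast, captured on glutathione beads, barcoded with DNA and pooled with that sample. Pools met 200 nmole of a 16-mer random double-stranded DNA library in Tris/NaCl/DTT/glycerol buffer for 30 min at room temperature before washing, 0.1% formaldehyde crosslinking, proximity ligation (BsaI/T4 ligase, 1 h, 37 °C), PCR and Illumina NextSeq500 sequencing.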

[2] = target: T2, ELK1 (Homo sapiens, UniProt P19419 1-428); settings: protein: recombinant; tags: N-terminal GST; dsDNA, one strand shown
T2 sequence: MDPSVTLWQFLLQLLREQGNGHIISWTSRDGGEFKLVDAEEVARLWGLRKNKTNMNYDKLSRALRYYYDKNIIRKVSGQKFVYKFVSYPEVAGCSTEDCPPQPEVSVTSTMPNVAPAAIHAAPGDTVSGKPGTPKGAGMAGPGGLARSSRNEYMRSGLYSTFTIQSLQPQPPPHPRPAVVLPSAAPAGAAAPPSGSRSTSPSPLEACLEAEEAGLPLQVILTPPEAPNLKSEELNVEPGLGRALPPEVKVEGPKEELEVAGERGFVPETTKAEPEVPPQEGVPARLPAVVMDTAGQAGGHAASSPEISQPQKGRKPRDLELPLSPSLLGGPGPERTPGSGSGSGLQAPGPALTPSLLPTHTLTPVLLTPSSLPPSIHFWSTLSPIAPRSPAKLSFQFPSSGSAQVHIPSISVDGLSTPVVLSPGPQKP
Summary of the method: as §1

[3] = target: T3, GABPA (Homo sapiens, UniProt Q06546 1-454); settings: protein: recombinant; tags: N-terminal GST; dsDNA, one strand shown
T3 sequence: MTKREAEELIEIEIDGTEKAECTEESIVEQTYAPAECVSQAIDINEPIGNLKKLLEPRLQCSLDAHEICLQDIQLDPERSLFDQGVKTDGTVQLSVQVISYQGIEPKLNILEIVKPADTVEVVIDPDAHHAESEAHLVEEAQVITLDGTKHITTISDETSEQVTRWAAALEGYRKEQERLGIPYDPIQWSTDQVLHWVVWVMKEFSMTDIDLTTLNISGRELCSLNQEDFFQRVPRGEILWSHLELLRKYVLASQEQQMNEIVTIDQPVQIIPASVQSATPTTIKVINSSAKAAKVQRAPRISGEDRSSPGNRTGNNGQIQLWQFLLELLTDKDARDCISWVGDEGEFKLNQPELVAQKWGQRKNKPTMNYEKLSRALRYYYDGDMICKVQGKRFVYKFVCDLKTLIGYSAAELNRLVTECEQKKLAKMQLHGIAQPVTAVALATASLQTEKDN
Summary of the method: as §1

[4] = target: T4, ERG (Homo sapiens, UniProt P11308 1-479); settings: protein: recombinant; tags: N-terminal GST; dsDNA, one strand shown
T4 sequence: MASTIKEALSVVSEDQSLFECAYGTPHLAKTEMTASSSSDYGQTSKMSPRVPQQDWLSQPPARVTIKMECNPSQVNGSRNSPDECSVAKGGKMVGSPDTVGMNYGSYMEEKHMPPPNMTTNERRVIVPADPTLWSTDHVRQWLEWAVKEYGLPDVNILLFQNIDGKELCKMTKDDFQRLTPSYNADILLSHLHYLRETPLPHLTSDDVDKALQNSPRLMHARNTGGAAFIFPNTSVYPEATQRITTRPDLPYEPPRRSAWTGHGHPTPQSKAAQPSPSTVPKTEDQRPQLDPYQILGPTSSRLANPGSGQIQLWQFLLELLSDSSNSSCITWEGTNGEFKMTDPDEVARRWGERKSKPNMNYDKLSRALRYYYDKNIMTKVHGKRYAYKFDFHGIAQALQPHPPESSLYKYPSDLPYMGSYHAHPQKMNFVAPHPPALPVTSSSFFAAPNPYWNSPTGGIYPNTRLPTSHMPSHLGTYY
Summary of the method: as §1

[5] = target: ELF1 (Homo sapiens, UniProt P32519 1-619); settings: protein: recombinant; tags: N-terminal GST; dsDNA, one strand shown
Chain of ELF1 (P32519 whole entry): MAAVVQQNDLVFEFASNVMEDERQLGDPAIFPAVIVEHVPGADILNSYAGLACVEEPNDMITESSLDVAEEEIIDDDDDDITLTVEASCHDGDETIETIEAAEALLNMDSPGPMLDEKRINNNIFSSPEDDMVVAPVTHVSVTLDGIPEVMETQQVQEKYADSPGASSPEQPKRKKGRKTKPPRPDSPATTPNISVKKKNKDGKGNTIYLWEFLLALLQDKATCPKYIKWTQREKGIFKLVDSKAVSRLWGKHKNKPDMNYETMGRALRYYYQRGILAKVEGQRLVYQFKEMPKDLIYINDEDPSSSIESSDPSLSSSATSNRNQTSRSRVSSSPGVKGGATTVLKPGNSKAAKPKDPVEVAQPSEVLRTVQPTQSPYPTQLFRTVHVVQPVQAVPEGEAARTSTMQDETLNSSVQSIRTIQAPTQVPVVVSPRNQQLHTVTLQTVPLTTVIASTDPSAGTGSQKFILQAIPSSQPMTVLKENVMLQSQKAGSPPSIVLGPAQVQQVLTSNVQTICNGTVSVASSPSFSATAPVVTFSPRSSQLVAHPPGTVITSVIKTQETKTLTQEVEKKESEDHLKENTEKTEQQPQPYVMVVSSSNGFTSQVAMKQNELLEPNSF
Summary of the method: as §1

[6] = target: T5, EHF (Homo sapiens, UniProt Q9NZC4 1-300); settings: protein: recombinant; tags: N-terminal GST; dsDNA, one strand shown
T5 sequence: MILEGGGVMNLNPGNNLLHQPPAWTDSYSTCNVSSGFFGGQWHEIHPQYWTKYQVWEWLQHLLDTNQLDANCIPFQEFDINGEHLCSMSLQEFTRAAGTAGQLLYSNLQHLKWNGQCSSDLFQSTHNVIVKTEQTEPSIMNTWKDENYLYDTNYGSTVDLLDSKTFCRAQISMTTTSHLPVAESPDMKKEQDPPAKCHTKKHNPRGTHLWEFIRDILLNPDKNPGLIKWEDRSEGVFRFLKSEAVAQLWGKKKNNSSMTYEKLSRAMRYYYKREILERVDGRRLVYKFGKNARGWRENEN
Summary of the method: as §1

[7] = target: SPI1 (Homo sapiens, UniProt P17947 1-270); settings: protein: recombinant; tags: N-terminal GST; dsDNA, one strand shown
Summary of the method: as §1

[8] = target: SPIB (Homo sapiens, UniProt Q01892 1-262); settings: protein: recombinant; tags: N-terminal GST; dsDNA, one strand shown
Chain of SPIB (Q01892 whole entry): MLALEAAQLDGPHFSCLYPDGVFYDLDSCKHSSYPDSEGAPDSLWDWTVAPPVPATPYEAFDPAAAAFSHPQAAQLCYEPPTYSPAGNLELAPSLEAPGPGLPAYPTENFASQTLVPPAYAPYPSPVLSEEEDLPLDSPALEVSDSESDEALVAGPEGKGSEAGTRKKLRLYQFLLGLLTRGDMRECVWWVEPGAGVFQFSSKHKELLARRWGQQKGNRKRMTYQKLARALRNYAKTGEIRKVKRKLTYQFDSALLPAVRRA
Summary of the method: as §1

[9] = target: T6, ELK3 (Homo sapiens, UniProt P41970 1-407); settings: protein: recombinant; tags: N-terminal GST; dsDNA, one strand shown
T6 sequence: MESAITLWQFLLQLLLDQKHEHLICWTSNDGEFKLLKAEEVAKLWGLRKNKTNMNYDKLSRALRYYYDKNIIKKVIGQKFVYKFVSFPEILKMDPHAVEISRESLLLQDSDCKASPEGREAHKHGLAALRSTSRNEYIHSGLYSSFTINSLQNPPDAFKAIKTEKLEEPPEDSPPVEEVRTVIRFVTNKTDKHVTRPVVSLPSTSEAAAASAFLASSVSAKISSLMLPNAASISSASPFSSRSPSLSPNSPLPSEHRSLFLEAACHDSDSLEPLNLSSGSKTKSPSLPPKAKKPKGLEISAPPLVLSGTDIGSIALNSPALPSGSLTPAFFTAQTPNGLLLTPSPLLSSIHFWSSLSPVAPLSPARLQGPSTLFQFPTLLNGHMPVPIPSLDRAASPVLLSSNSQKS
Summary of the method: as §1

[10] = target: T7, FEV (Homo sapiens, UniProt Q99581 1-238); settings: protein: recombinant; tags: N-terminal GST; dsDNA, one strand shown
T7 sequence: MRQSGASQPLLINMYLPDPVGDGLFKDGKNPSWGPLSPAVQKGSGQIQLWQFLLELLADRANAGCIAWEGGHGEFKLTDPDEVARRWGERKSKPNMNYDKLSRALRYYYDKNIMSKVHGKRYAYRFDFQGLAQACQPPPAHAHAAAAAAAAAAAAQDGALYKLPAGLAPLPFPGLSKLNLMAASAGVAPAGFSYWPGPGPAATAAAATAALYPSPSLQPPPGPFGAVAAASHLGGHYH
Summary of the method: as §1

[11] = target: ETV5 (Homo sapiens, UniProt P41161 1-510); settings: protein: recombinant; tags: N-terminal GST; dsDNA, one strand shown
Chain of ETV5 (P41161 whole entry): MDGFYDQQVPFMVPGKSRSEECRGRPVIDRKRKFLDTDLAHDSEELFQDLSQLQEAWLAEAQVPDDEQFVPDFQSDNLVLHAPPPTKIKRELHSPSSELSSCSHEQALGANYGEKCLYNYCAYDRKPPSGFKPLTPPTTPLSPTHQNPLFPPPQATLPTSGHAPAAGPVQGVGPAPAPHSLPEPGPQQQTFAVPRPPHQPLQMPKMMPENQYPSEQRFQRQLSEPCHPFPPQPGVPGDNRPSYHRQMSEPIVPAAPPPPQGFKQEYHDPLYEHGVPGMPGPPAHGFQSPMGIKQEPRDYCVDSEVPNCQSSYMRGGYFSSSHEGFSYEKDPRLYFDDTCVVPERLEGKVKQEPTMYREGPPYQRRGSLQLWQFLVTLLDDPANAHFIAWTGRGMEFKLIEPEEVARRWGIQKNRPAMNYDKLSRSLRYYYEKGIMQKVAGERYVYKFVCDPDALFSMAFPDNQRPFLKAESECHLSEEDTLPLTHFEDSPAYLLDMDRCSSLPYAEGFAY
Summary of the method: as §1

[12] = target: HSF1 (Homo sapiens, UniProt Q00613 1-529); settings: protein: recombinant; tags: N-terminal GST; chain copies: 3; dsDNA, one strand shown
Chain of HSF1 (Q00613 whole entry): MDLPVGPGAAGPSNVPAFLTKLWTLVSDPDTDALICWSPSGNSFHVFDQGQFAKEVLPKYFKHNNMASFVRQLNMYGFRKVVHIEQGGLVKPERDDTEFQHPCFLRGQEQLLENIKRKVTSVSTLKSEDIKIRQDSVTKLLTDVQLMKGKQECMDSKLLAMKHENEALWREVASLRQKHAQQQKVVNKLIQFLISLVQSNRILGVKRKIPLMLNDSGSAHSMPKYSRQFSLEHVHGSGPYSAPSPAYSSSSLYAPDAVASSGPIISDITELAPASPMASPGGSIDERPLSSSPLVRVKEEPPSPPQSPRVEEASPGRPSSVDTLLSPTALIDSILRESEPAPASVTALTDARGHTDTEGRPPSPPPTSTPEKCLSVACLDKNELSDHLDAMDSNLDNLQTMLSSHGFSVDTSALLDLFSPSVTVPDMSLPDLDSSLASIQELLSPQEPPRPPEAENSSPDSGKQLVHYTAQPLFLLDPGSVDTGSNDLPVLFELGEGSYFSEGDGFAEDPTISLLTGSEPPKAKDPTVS
Summary of the method: as §1

[13] = target: T8, SPIC (Homo sapiens, UniProt Q8N5J4 1-248); settings: protein: recombinant; tags: N-terminal GST; dsDNA, one strand shown
T8 sequence: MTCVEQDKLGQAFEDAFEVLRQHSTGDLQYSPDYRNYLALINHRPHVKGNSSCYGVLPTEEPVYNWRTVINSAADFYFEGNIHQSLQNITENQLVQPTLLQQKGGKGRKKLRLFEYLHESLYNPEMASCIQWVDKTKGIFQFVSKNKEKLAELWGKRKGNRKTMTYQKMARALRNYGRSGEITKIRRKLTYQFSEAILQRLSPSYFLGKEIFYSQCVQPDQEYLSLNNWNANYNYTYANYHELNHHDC
Summary of the method: as §1

[14] = target: ELF4 (Homo sapiens, UniProt Q99607 1-663); settings: protein: recombinant; tags: N-terminal GST; dsDNA, one strand shown
Chain of ELF4 (Q99607 whole entry): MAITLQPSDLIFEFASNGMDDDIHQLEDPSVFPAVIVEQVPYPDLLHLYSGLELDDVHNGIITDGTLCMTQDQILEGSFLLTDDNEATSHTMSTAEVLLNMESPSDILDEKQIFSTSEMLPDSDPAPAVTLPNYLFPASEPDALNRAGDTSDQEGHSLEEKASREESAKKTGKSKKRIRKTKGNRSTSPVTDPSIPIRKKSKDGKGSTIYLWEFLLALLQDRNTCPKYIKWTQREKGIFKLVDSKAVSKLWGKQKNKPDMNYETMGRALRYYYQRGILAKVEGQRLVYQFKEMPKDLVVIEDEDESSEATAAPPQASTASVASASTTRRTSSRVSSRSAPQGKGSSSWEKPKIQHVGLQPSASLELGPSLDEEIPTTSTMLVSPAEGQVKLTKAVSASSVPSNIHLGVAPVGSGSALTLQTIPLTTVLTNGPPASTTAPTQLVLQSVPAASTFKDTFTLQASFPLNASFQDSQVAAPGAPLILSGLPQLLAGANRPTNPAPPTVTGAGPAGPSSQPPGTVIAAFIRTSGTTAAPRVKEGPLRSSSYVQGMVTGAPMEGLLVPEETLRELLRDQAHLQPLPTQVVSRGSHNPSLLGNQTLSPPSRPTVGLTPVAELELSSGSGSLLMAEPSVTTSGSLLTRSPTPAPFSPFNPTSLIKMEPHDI
Summary of the method: as §1

[15] = target: T9, ELK4 (Homo sapiens, UniProt P28324-2 1-405); settings: protein: recombinant; tags: N-terminal GST; dsDNA, one strand shown
T9 sequence: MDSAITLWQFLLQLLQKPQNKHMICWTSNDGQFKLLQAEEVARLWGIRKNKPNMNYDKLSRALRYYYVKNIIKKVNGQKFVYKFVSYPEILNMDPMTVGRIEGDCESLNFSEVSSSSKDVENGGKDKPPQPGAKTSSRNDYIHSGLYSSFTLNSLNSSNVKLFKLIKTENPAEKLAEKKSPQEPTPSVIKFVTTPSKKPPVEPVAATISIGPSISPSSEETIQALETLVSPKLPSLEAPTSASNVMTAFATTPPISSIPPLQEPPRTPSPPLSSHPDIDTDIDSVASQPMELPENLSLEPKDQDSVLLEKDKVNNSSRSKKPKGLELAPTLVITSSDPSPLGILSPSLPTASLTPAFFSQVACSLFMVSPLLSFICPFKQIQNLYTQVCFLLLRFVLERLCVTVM
Summary of the method: as §1

[16] = target: T10, ETV2 (Homo sapiens, UniProt O00321 1-342); settings: protein: recombinant; tags: N-terminal GST; dsDNA, one strand shown
T10 sequence: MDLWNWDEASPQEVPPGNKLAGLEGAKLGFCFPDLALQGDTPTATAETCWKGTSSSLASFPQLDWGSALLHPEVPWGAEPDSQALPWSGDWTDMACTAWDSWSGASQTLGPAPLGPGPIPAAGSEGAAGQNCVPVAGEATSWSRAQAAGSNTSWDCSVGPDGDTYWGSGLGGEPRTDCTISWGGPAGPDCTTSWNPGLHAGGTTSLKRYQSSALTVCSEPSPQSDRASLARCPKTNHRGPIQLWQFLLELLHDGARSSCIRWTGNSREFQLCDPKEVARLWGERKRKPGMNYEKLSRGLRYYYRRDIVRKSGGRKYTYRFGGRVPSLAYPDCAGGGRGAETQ
Summary of the method: as §1

[17] = target: CRX (Homo sapiens, UniProt O43186 1-299); settings: protein: recombinant; tags: N-terminal GST; dsDNA, one strand shown
Chain of CRX (O43186 whole entry): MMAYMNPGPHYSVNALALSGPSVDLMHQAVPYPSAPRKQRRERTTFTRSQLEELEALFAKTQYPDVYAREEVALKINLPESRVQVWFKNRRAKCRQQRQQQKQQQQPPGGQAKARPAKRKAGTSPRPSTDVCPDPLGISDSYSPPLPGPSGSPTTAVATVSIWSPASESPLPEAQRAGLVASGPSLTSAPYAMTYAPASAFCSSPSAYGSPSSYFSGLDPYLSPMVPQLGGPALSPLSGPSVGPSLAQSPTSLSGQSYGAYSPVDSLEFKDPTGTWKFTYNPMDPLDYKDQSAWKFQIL
Summary of the method: as §1

[18] = target: ETV1 (Homo sapiens, UniProt P50549 1-477); settings: protein: recombinant; tags: N-terminal GST; dsDNA, one strand shown
Chain of ETV1 (P50549 whole entry): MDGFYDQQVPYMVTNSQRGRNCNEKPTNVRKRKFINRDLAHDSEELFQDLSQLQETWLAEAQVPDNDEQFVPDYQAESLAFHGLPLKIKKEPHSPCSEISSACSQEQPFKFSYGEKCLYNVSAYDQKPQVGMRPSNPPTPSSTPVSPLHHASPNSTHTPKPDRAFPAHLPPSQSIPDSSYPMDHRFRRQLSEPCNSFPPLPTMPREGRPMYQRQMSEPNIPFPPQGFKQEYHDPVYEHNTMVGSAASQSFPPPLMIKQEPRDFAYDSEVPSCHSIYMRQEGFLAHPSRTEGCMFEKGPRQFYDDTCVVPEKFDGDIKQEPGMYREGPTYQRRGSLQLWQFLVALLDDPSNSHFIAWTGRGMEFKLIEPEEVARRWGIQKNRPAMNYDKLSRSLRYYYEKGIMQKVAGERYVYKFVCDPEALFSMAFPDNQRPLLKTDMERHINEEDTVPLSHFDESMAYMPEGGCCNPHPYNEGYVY
Summary of the method: as §1

Sequence | binding signal [1] | binding signal [2] | binding signal [3] | binding signal [4] | binding signal [5] | binding signal [6] | binding signal [7] | binding signal [8] | binding signal [9] | binding signal [10] | binding signal [11] | binding signal [12] | binding signal [13] | binding signal [14] | binding signal [15] | binding signal [16] | binding signal [17] | binding signal [18]
TGATTT | 1.29 fold enrichment (6-mer frequency, TF over GST control) | 1.2 fold enrichment (6-mer frequency, TF over GST control) | 1.33 fold enrichment (6-mer frequency, TF over GST control) | 1.35 fold enrichment (6-mer frequency, TF over GST control) | 1.23 fold enrichment (6-mer frequency, TF over GST control) | 1.18 fold enrichment (6-mer frequency, TF over GST control) | 1.21 fold enrichment (6-mer frequency, TF over GST control) | 1.23 fold enrichment (6-mer frequency, TF over GST control) | 1.11 fold enrichment (6-mer frequency, TF over GST control) | 1.26 fold enrichment (6-mer frequency, TF over GST control) | 1.27 fold enrichment (6-mer frequency, TF over GST control) | 1.27 fold enrichment (6-mer frequency, TF over GST control) | 1.39 fold enrichment (6-mer frequency, TF over GST control) | 1.23 fold enrichment (6-mer frequency, TF over GST control) | 1.2 fold enrichment (6-mer frequency, TF over GST control) | 1.29 fold enrichment (6-mer frequency, TF over GST control) | 1.35 fold enrichment (6-mer frequency, TF over GST control) | 1.31 fold enrichment (6-mer frequency, TF over GST control)
GATACT | 1.14 fold enrichment (6-mer frequency, TF over GST control) | 1.01 fold enrichment (6-mer frequency, TF over GST control) | 1.2 fold enrichment (6-mer frequency, TF over GST control) | 1.21 fold enrichment (6-mer frequency, TF over GST control) | 1.1 fold enrichment (6-mer frequency, TF over GST control) | 1.21 fold enrichment (6-mer frequency, TF over GST control) | 1.12 fold enrichment (6-mer frequency, TF over GST control) | 1.16 fold enrichment (6-mer frequency, TF over GST control) | 1.09 fold enrichment (6-mer frequency, TF over GST control) | 1.1 fold enrichment (6-mer frequency, TF over GST control) | 1.07 fold enrichment (6-mer frequency, TF over GST control) | 1.07 fold enrichment (6-mer frequency, TF over GST control) | 1.05 fold enrichment (6-mer frequency, TF over GST control) | 1.18 fold enrichment (6-mer frequency, TF over GST control) | 1.18 fold enrichment (6-mer frequency, TF over GST control) | 1.02 fold enrichment (6-mer frequency, TF over GST control) | 1.07 fold enrichment (6-mer frequency, TF over GST control) | 1.1 fold enrichment (6-mer frequency, TF over GST control)
